Consider 15 molecules from PubChem BioAssay (NCATS).

“And” between values parts separate entries of the source, which are not always exact repeats. Identical values can stand only once. Results filed as inconclusive are left out. Unmarked numbers belong to inactive results. The source made the active and inactive calls. Calls come from the whole dose curve; as a rule, active = well fitted cell-killing curve with a large enough effect; inconclusive = small, poorly fitted or top-dose-only effect; inactive = flat fitted curve, though single readings scatter.
% is set by controls: 0 for no effect and ±100 for the full control effect; potency is the fitted concentration of half-maximal effect.

The assay in a line: Cellular viability qHTS for adrenocortical cancer (ACC) cell line SW-13 (AID 1963989).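 For activity (max response): cells grown in serum-free medium with ITS supplement.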 Note: nearly all actives have a fitted effect of over 65% in size. The note with it: SW-13 ACC cells viability, CellTiter-Glo, 48 h; activity (max response): active compounds read low. The gist of the method:
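IC50 and maximal-response values come from four-parameter logistic fits of titration data. SW-13 cells in serum-free medium received compounds (up to 46 uM final) for 48 h before CellTiter-Glo luminescence.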
For `O=C1C(CCS(=O)c2ccccc2)C(=O)N(c2ccccc2)N1c1ccccc1` (stereo not given), the activity (max response) is 7.53%.
Take `Cc1nc(Nc2ncc(C(=O)Nc3c(C)cccc3Cl)s2)cc(N2CCN(CCO)CC2)n1`: the Potency is 1.84 µM (active) and 1.41 µM (active).
As for `CCCCCCCC/C=C/C(=O)O`, the activity (max response) is -1.5%.
For `CN1CCN(C2=Nc3ccccc3Oc3ccc(Cl)cc32)CC1`, the activity (max response) was -13.7%.
Take `COc1ccnc2c1CCCCC2S(=O)c1nc2ccccc2[nH]1` (stereo not given): the activity (max response) was 4.45%.
Still for that read-out and setting: the figure for `Cc1cc(O)c(-c2ccc([C@@H](C)CN)cc2)c2c1[nH]c(=O)c1sccc12` is -7.01%.
Still for that read-out and setting: the same measure for `CCCCC[C@H](O)/C=C/[C@H]1[C@H](O)CC(=O)[C@@H]1CCCCCCC(=O)O`: 1.24%.
For the molecule `Oc1c(Cl)cc(Cl)cc1Sc1cc(Cl)cc(Cl)c1O`, the Potency was 20.6 µM (active).
Take `C[C@@H](Nc1ncnc2[nH]c(-c3ccc(O)cc3)cc12)c1ccccc1`: the Potency is 3.98 µM (active).
For `CC(=O)[C@H]1CC[C@H]2[C@@H]3C=CC4=CC(=O)CC[C@@]4(C)[C@@H]3CC[C@]12C`, the activity (max response) is -20.4%.
On to `COc1ccc2c(c1)c(CC(=O)OC/C=C(\C)CC/C=C(\C)CCC=C(C)C)c(C)n2C(=O)c1ccc(Cl)cc1`, for which the activity (max response) was 2.52%.
For the molecule `Cn1cc(-c2nc(N[C@@H]3CCCC[C@@H]3N)c(F)c3c2C(=O)NC3)cn1`, the activity (max response) was 8.72%.
In the case of `Cc1ccc(C(C)C)c(O)c1`, the activity (max response) was 10.4%.
Turning to `O=c1c(-n2ccnn2)c[nH]n1-c1cc(N2CCOCC2)ncn1`, the activity (max response) was -5.69%.
Regarding `Cc1c(F)cc(C(=O)NC2CC2)cc1-c1c(F)cn2c(C(C)(C)C)nnc2c1F`, the activity (max response) was -10.3%.
